The nature of test [1]: qHTS assay to identify small molecule agonists of the farnesoid-X-receptor (FXR) signaling pathway - cell viability counter screen (AID 743218; active = well fitted curve in the direction sought with a large enough effect in the repeat runs; an effect the other way counts as inactive or inconclusive; note: nearly all actives have a fitted effect of over 45% in size). A digest of the protocol:
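Cytotoxicity counter-screen run in parallel, same wells: FXR-UAS-bla HEK 293T cells dosed 16 h at 37 C, viability read by CellTiter-Glo luminescence after 30 min at room temperature.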

Test [2] deals with Bile acid receptor (Homo sapiens) (UniProt Q96RI1). As to the kind of experiment: qHTS assay to identify small molecule agonists of the farnesoid-X-receptor (FXR) signaling pathway (AID 743220; active = well fitted activation curve with a large enough effect in the signal ratio in the repeat runs, not every such curve was filed as active; the % refers to the signal ratio). A digest of the protocol:
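Beta-lactamase reporter under UAS control in GeneBLAzer FXR HEK 293T cells (5000/well) measured with LiveBLAzer FRET substrate after 2 h at room temperature. Compound exposure lasted 16 h at 37C.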
(In general: qHTS replaces the single test concentration by a dilution series.)

A short description of test [3]: qHTS assay to identify small molecule antagonists of the farnesoid-X-receptor (FXR) signaling pathway - cell viability counter screen (AID 743221; active = well fitted cell-killing curve with a large enough effect in the repeat runs, not every such curve was filed as active; note: nearly all actives have a fitted effect of over 50% in size). A digest of the protocol:
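FXR-UAS-bla HEK 293T cells were treated with test compounds plus chenodeoxycholic acid (50 uM final) for 16 h at 37 C. Cell viability in the same wells was then read as CellTiter-Glo luminescence after 30 min at room temperature.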

The target in test [4] is Vitamin D3 receptor (Homo sapiens) (UniProt P11473). As to the kind of experiment: qHTS assay to identify small molecule agonists of the vitamin D receptor (VDR) signaling pathway (AID 743222). A digest of the protocol:
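Quantitative HTS agonist-mode screen: compounds in DMSO were pin-transferred onto VDR-bla cells and incubated 16 h at 37C, 5% CO2. Reporter activity was detected with LiveBLAzer B/G FRET substrate after 2 h at room temperature.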

For test [5] the target is unchanged. As to the kind of experiment: qHTS assay to identify small molecule antagonists of the vitamin D receptor (VDR) signaling pathway (AID 743223; active = well fitted inhibition curve with a large enough effect in the signal ratio in the repeat runs, not every such curve was filed as active; the % refers to the signal ratio). A digest of the protocol: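 VDR-bla cells were plated, incubated 4 h at 37C, then given compound and 1alpha,25-dihydroxyvitamin D3 (3 nM final). After 16 h at 37C, LiveBLAzer B/G FRET substrate was added for 2 h at room temperature and fluorescence read.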

The nature of test [6]: qHTS assay to identify small molecule agonists of the vitamin D receptor (VDR) signaling pathway - cell viability counter screen (AID 743224; active = well fitted curve in the direction sought with a large enough effect in the repeat runs; an effect the other way counts as inactive or inconclusive; note: nearly all actives have a fitted effect of over 50% in size; note: potency is the fitted concentration of half-maximal effect). A digest of the protocol:
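Viability is measured in the same wells as the VDR-bla reporter assay: after 16 h compound treatment and 2 h substrate loading, CellTiter-Glo is added and luminescence read 30 min later.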

The nature of test [7]: qHTS assay to identify small molecule antagonists of the vitamin D receptor (VDR) signaling pathway - cell viability counter screen (AID 743225; active = well fitted curve in the direction sought with a large enough effect in the repeat runs; an effect the other way counts as inactive or inconclusive; note: nearly all actives have a fitted effect of over 50% in size). A digest of the protocol: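 VDR-bla HEK 293T cells, 4 h pre-incubation at 37C, then compound plus 1-alpha,25-dihydroxyvitamin D3 (3 nM final) for 16 h. After the beta-lactamase FRET read, CellTiter-Glo was added to the same wells; luminescence after 30 min at room temperature.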

Test [8] in a line: qHTS assay to identify small molecule agonists of the NFkB signaling pathway (AID 1159509; active = well fitted curve in the direction sought with a large enough effect in the signal ratio in the repeat runs, not every such curve was filed as active; the % refers to the signal ratio; note: series mostly up to about 61 µM). A digest of the protocol:
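After overnight attachment, reporter cells received test compounds, DMSO or positive controls and were incubated 5 hr at 37 C. FRET substrate was then added for 1.5 hr at room temperature before dual-emission fluorescence reading.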

The nature of test [9]: qHTS assay to identify small molecule agonists of the NFkB signaling pathway - cell viability counter screen (AID 1159515). Note: series mostly up to about 61 µM; nearly all actives have a fitted effect of over 55% in size. A digest of the protocol:
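Multiplexed viability readout: after the 5 hr compound exposure and 1.5 hr FRET substrate step, CellTiter-Glo reagent went into the same NFkB-bla ME-180 wells; ATP luminescence was measured after 30 min at room temperature.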

The nature of test [10]: qHTS assay to identify small molecule agonists of the endoplasmic reticulum stress response signaling pathway (AID 1159516; active = well fitted activation curve with a large enough effect in the signal ratio in the repeat runs, not every such curve was filed as active; the % refers to the signal ratio). A digest of the protocol: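 Tox21 10K library screened in quantitative HTS format on ESRE-bla HeLa cells, a beta-lactamase reporter under ER stress response element control; 5 hr treatment, FRET read.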
The nature of test [11]: qHTS assay to identify small molecule agonists of the endoplasmic reticulum stress response signaling pathway - cell viability counter screen (AID 1159517). Note: series mostly up to about 61 µM; nearly all actives have a fitted effect of over 50% in size. A digest of the protocol:
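Counter-screen wells were identical to the reporter wells. Cells were plated at 1,500 per well and dosed for 5 hr, then read for luminescence 30 min after CellTiter-Glo addition.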

Test [12] can be described thus: qHTS assay to identify small molecule antagonists of the retinoid-related orphan receptor gamma (ROR-gamma) signaling pathway - cell viability counter screen (AID 1159520; active = well fitted curve in the direction sought with a large enough effect in the repeat runs; an effect the other way counts as inactive or inconclusive; note: nearly all actives have a fitted effect of over 50% in size). A digest of the protocol: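 Tet-on ROR gamma CHO cells were given compounds for 2 hr, then doxycycline hyclate at 1 uM final, and incubated 16 hr at 37 C. Viability was measured as ATP content by CellTiter-Glo luminescence.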

Test [13] in a line: qHTS assay to identify small molecule agonists of the AP-1 signaling pathway - cell viability counter screen (AID 1159525). Note: nearly all actives have a fitted effect of over 55% in size. A digest of the protocol:
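AP-1-bla ME-180 cells in Opti-MEM with 0.5% dialyzed FBS, compound exposure 5 h at 37 C in 15-point titration. Viability read in the same wells as ATP content by CellTiter-Glo luminescence, normalised to tetra-n-octylammonium bromide and DMSO controls.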

The nature of test [14]: qHTS assay to identify small molecule agonists of the AP-1 signaling pathway (AID 1159526).
The target of test [15] is Peroxisome proliferator-activated receptor delta (Homo sapiens) (UniProt Q03181). As to the kind of experiment: qHTS assay to identify small molecule agonists of the peroxisome proliferator-activated receptor delta (PPARd) signaling pathway (AID 743212). A digest of the protocol: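 Quantitative high-throughput agonist screen in a HEK293H beta-lactamase reporter line under UAS control. Compounds in DMSO, at 37 C. Fluorescence read after 2 h with FRET substrate at room temperature.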

Test [16] in a line: qHTS assay to identify small molecule antagonists of the peroxisome proliferator-activated receptor delta (PPARd) signaling pathway - cell viability counter screen (AID 743213; active = well fitted curve in the direction sought with a large enough effect in the repeat runs; an effect the other way counts as inactive or inconclusive; note: nearly all actives have a fitted effect of over 50% in size). A digest of the protocol: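 PPARd-bla HEK293H cells were treated with compounds plus agonist L165041 (300 nM final) for 17 h at 37 C. Viability was then read in the same wells by CellTiter-Glo luminescence after 30 min at room temperature.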

Test [17] deals with Peroxisome proliferator-activated receptor delta (Homo sapiens) (UniProt Q03181). As to the kind of experiment: qHTS assay to identify small molecule antagonists of the peroxisome proliferator-activated receptor delta (PPARd) signaling pathway (AID 743215; active = well fitted inhibition curve with a large enough effect in the signal ratio in the repeat runs, not every such curve was filed as active; the % refers to the signal ratio;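 note: cells stimulated with agonist L165041 at 300 nM final during compound exposure; series mostly up to about 62 µM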). A digest of the protocol:
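Inhibition of L165041-driven (300 nM final) PPARd signaling is scored in HEK293H UAS-bla cells. Exposure lasts 17 h at 37 C; beta-lactamase activity is then read by FRET substrate fluorescence after 2 h at room temperature.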

Test [18] in a line: qHTS assay to identify small molecule agonists of the peroxisome proliferator-activated receptor delta (PPARd) signaling pathway - cell viability counter screen (AID 743211; active = well fitted curve in the direction sought with a large enough effect in the repeat runs; an effect the other way counts as inactive or inconclusive; note: nearly all actives have a fitted effect of over 55% in size). A digest of the protocol:
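PPARd-bla HEK293H cells (UAS-beta-lactamase reporter) were treated with compounds for 17 h at 37 C. Viability was then read in the same wells by CellTiter-Glo luminescence after 30 min at room temperature.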

Test [19] has as its target Bile acid receptor (Homo sapiens) (UniProt Q96RI1). As to the kind of experiment: qHTS assay to identify small molecule antagonists of the farnesoid-X-receptor (FXR) signaling pathway (AID 743217; active = well fitted inhibition curve with a large enough effect in the signal ratio in the repeat runs, not every such curve was filed as active; the % refers to the signal ratio). A digest of the protocol: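 Antagonist mode against 50 uM (final) chenodeoxycholic acid stimulation in FXR-bla HEK 293T cells, 16 h at 37 °C. Inhibition detected as reduced beta-lactamase activity via LiveBLAzer B/G FRET fluorescence after 2 h at room temperature.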

Records with an inconclusive call do not appear. The source made the active and inactive calls. Unless noted, calls come from the whole dose curve.

Sequence of Bile acid receptor (Homo sapiens) (Q96RI1 whole entry, looked up): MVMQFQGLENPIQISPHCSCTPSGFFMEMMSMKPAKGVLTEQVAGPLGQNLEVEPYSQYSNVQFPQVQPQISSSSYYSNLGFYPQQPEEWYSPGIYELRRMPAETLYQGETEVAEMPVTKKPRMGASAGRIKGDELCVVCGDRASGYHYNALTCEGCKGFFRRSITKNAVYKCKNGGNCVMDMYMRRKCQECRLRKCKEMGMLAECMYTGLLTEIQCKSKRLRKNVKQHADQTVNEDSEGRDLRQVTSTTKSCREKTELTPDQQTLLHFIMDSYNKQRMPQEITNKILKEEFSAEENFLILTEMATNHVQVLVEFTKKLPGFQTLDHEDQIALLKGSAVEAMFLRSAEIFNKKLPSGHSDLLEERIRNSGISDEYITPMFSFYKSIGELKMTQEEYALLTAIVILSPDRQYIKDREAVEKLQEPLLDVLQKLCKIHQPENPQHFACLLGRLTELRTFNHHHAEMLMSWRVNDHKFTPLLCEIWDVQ
Sequence of Peroxisome proliferator-activated receptor delta (Homo sapiens) (Q03181 whole entry, looked up): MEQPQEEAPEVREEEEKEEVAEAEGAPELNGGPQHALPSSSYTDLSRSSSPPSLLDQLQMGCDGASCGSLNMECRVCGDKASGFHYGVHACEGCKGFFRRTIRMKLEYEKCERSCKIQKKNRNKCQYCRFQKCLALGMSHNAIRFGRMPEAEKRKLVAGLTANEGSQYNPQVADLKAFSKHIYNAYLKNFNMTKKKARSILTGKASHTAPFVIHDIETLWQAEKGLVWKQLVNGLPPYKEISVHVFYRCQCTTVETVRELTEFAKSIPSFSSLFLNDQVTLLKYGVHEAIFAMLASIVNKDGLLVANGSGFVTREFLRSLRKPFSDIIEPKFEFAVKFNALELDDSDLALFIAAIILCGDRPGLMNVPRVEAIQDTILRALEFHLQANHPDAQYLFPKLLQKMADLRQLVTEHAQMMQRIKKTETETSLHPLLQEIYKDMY
Sequence of Vitamin D3 receptor (Homo sapiens) (P11473 whole entry, looked up): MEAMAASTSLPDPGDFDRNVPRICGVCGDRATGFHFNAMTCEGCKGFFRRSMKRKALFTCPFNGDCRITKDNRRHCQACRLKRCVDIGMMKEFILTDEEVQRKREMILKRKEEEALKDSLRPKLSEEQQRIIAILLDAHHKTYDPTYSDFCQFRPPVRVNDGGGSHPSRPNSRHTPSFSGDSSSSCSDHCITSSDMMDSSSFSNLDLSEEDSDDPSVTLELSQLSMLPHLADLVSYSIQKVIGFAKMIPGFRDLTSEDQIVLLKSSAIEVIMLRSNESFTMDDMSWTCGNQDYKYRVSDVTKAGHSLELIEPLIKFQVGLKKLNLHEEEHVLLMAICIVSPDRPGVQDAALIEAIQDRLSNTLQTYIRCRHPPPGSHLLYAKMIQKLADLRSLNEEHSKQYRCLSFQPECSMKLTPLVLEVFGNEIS

For the compound `CCCCCC=CCC=CCCCCCCCC(=O)OCC`, the Potency result in [1], in [2], in test [3], in [7] and in [12] was “inactive” each time. The result in [4], in test [5], in test [8], in [9], in test [10] and in test [11] was inactive. In addition, the compound was classed as inactive in [13] and in test [14]. Also, the Potency in test [6] was 29.8 µM (active).

As for `CCOC(=N)CC(=O)OCC`, the Potency entry in test [15], in test [16], in test [17], in test [1], in test [3] and in test [6] was “inactive” each time. Besides, the Potency entry in [7] and in [12] was “inactive” throughout. The call in [8], in test [9], in test [10], in [11], in test [13] and in test [14] was inactive.

As for `C=CCNc1nc(NCC=C)nc(N2CCN(C(c3ccc(F)cc3)c3ccc(F)cc3)CC2)n1`, the Potency entry in test [18], in test [15], in test [16], in test [19], in test [2] and in [3] was “inactive” in each case. Besides, the Potency entry in test [6] and in test [12] was “inactive” in each case. Further, the call in test [4], in test [5], in test [8], in test [9], in test [10] and in test [11] was inactive. In addition, the outcome in test [13] was inactive.

With `CC1=CC(O)CC(C)(C)C1` (stereo not drawn), the Potency entry in [15], in test [16], in [3], in test [6], in test [7] and in test [12] was “inactive” throughout. Further, the outcome in test [4], in [5], in test [8], in test [9], in test [10] and in test [11] was inactive. In addition, the compound was classed as inactive in test [13] and in [14].

Regarding `CCCCCCCC/C=C\CCCCCCCC(=O)OC(CO)CO`, the Potency result in test [16], in test [1], in test [3], in [6] and in test [12] was “inactive” in each case. Also, the result in test [8], in test [9], in test [10], in test [11], in [13] and in test [14] was inactive.

Regarding `O=c1[nH]c2ccc(S(=O)CCN3CCC(Cc4ccc(F)cc4)CC3)cc2o1` (stereo not drawn), the Potency result in test [18], in test [16], in test [3], in test [6], in test [7] and in test [12] was “inactive” in each case. In addition, the outcome in test [8], in [9], in test [10], in test [11], in [13] and in [14] was inactive.

`CC(=O)[C@H]1CC[C@H]2[C@@H]3C=CC4=CC(=O)CC[C@@]4(C)[C@@H]3CC[C@]12C`: the Potency entry in [16], in test [2], in test [3], in test [6], in test [7] and in test [12] was “inactive” in each case. The call in test [8], in [9], in [10], in test [11], in test [13] and in [14] was inactive.

Turning to `CC(C)OCC1CO1` (stereo not drawn), the Potency result in [15], in [16], in test [1], in test [2], in test [3] and in test [6] was “inactive” each time. Besides, the Potency entry in [7] and in test [12] was “inactive” throughout. The compound was called inactive in test [4], in test [5], in [8], in test [9], in test [10] and in [11]. In addition, the result in test [13] and in test [14] was inactive.

In the case of `N#C/C(=C1/SC[C@@H](c2ccc(Cl)cc2Cl)S1)n1ccnc1`, the Potency entry in test [16], in test [1], in test [3] and in test [12] was “inactive” in each case. For the same compound, the compound was called inactive in [8], in [9], in test [10], in test [11], in test [13] and in test [14].

Source of the values: PubChem BioAssay (Tox21).
